Structures are written as SMILES. Inconclusive results are not listed. Calls of active or inactive are those of the source. Calls come from the whole dose curve; as a rule, active = well fitted cell-killing curve with a large enough effect; inconclusive = small, poorly fitted or top-dose-only effect; inactive = flat fitted curve, though single readings scatter.
Note: nearly all actives have a fitted effect of over 55% in size.

The nature of the first test: Cell Viability - LYMP2-017 (AID 972).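 Note: cells exposed to compound for 24 hours at 37 °C.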 To be noted: LYMP2-017 lymphoblastoid cell viability; series mostly up to 92.2 µM. A digest of the protocol:
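2500 cells/well, 5 h 37 C; cpd 24 h 37 C in complete medium; CellTiter-Glo, 30 min RT; luminescence (ATP). AC50 via Hill fit, qHTS.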
With `NC(=Nc1ccccc1)Nc1ccccc1`, the compound was classed as inactive.
For the compound `CN=C(NC#N)NCCSCc1nc[nH]c1C`, the call was inactive.
On to `NC(=O)N1c2ccccc2C=Cc2ccccc21`, for which the compound was called inactive.
On to `COc1cc(Cc2cnc(N)nc2N)cc(OC)c1OC`, for which the call was inactive.
Regarding `O=c1[nH]c(=O)n([C@H]2C[C@H](O)[C@@H](CO)O2)cc1Br`, the call was inactive.
As to `CCCCNC(=O)NS(=O)(=O)c1ccc(C)cc1`, the result was inactive.
Same read-out and setting: the value for `CCCCOCCOCCOCc1cc2c(cc1CCC)OCO2` was “inactive”; that for `COc1ccc(CN(CCN(C)C)c2ccccn2)cc1` was “inactive”.

Another test in a line: Cell Viability - LYMP2-019 (AID 973).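 Note: cells exposed to compound for 24 h at 37 °C.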 To be noted: LYMP2-019 lymphoblastoid cell line viability; series mostly up to 92.2 µM. A digest of the protocol: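 Luminescent ATP read-out (CellTiter-Glo, 30 min room temperature) served as the viability measure after 24 hr treatment of lymphoblastoid cells at 37 C. Concentration-response data were fitted to the Hill equation for AC50.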
As for `NC(=Nc1ccccc1)Nc1ccccc1`, the compound was called inactive.
As for `CN=C(NC#N)NCCSCc1nc[nH]c1C`, the outcome was inactive.
Turning to `NC(=O)N1c2ccccc2C=Cc2ccccc21`, the result was inactive.
For the compound `COc1cc(Cc2cnc(N)nc2N)cc(OC)c1OC`, the compound was called inactive.
In the case of `O=c1[nH]c(=O)n([C@H]2C[C@H](O)[C@@H](CO)O2)cc1Br`, the compound was classed as inactive.
As for `CCCCNC(=O)NS(=O)(=O)c1ccc(C)cc1`, the compound was called inactive.
Turning to `CCCCOCCOCCOCc1cc2c(cc1CCC)OCO2`, the compound was called inactive.
On the same count and under the same terms, the value for `Nc1nc(N)c2nc(-c3ccccc3)c(N)nc2n1` was “inactive”; that for `COc1ccc(CN(CCN(C)C)c2ccccn2)cc1` was “inactive”.

A further test is described as follows: Cell Viability - LYMP2-021 (AID 974).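 Note: compound exposure lasts 24 hours at 37 °C.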 To be noted: LYMP2-021 lymphoblastoid cells viability; series mostly up to 92.2 µM. The method, boiled down:
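Plate 2500 lymphoblastoid cells per well and incubate 5 hr at 37 C. Add compounds over a concentration range and incubate 24 hr at 37 C. Add CellTiter-Glo, wait 30 min at room temperature, read luminescence.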
As to `NC(=Nc1ccccc1)Nc1ccccc1`, the call was inactive.
On to `CN=C(NC#N)NCCSCc1nc[nH]c1C`, for which the compound was called inactive.
Take `NC(=O)N1c2ccccc2C=Cc2ccccc21`: the compound was called inactive.
For the compound `COc1cc(Cc2cnc(N)nc2N)cc(OC)c1OC`, the compound was classed as inactive.
Consider `O=c1[nH]c(=O)n([C@H]2C[C@H](O)[C@@H](CO)O2)cc1Br`, for which the compound was classed as inactive.
Turning to `CCCCNC(=O)NS(=O)(=O)c1ccc(C)cc1`, the result was inactive.
On the same count and under the same terms, the value for `CCCCOCCOCCOCc1cc2c(cc1CCC)OCO2` was “inactive”; that for `Nc1nc(N)c2nc(-c3ccccc3)c(N)nc2n1` was “inactive”.
With `COc1ccc(CN(CCN(C)C)c2ccccn2)cc1`, the compound was classed as inactive.

Another test can be described thus: Cell Viability - LYMP2-023 (AID 975).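 Note: cellular ATP measured by luciferase luminescence as viability proxy; cells exposed to compound for 24 hours at 37 °C.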 To be noted: LYMP2-023 lymphoblastoid cell viability; series mostly up to 92.2 µM. The method, boiled down: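 2500 cells/well, 5 hr 37 C; cpd 24 hr 37 C; CellTiter-Glo, 30 min RT; luminescence. qHTS conc-response, Hill fit -> AC50. Pos ctrl tetraoctylammonium bromide.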
In the case of `NC(=Nc1ccccc1)Nc1ccccc1`, the outcome was inactive.
Take `CN=C(NC#N)NCCSCc1nc[nH]c1C`: the call was inactive.
On to `NC(=O)N1c2ccccc2C=Cc2ccccc21`, for which the call was inactive.
For the compound `COc1cc(Cc2cnc(N)nc2N)cc(OC)c1OC`, the compound was called inactive.
For the compound `O=c1[nH]c(=O)n([C@H]2C[C@H](O)[C@@H](CO)O2)cc1Br`, the compound was called inactive.
For the compound `CCCCNC(=O)NS(=O)(=O)c1ccc(C)cc1`, the outcome was inactive.
Consider `CCCCOCCOCCOCc1cc2c(cc1CCC)OCO2`, for which the compound was called inactive.
Turning to `Nc1nc(N)c2nc(-c3ccccc3)c(N)nc2n1`, the outcome was inactive.
For `COc1ccc(CN(CCN(C)C)c2ccccn2)cc1`, the result was inactive.
